# From PubChem BioAssay (NCI)
# This is part of a sample that, as a whole, favours compounds with a hit. Of some 83,000 tested, about 20% had one in any assay.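 Cell lines were cultured in 96-well plates, exposed to a single compound concentration, and assessed for percent growth 48 hours later.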 Values without a mark were called inactive. The source made the active and inactive calls. How the source made its calls: active means growth percent below 10; inactive means the rest.
# How the values were obtained:
# Assay in all cases: NCI-60 one-dose screen, 48 h (100 = growth as untreated, 0 = no growth, -100 = all killed)
# Conditions in all cases: 10 µM unless noted
# SR leukemia = test system: SR leukemia
# RPMI-8226 leukemia = test system: RPMI-8226 leukemia
# OVCAR-8 ovarian = test system: OVCAR-8 ovarian
# OVCAR-5 ovarian = test system: OVCAR-5 ovarian
# OVCAR-4 ovarian = test system: OVCAR-4 ovarian
# SK-OV-3 ovarian = test system: SK-OV-3 ovarian
# IGROV1 ovarian = test system: IGROV1 ovarian
# OVCAR-3 ovarian = test system: OVCAR-3 ovarian
# HS 578T breast = test system: HS 578T breast
# NCI/ADR-RES ovarian = test system: NCI/ADR-RES ovarian
# T-47D breast = test system: T-47D breast
# BT-549 breast = test system: BT-549 breast
# MDA-MB-435 melanoma = test system: MDA-MB-435 melanoma
# SW-620 colon = test system: SW-620 colon
# MCF7 breast = test system: MCF7 breast
# HCT-116 colon = test system: HCT-116 colon
# HCC-2998 colon = test system: HCC-2998 colon
# KM12 colon = test system: KM12 colon
Compound,growth (SR leukemia),growth (RPMI-8226 leukemia),growth (OVCAR-8 ovarian),growth (OVCAR-5 ovarian),growth (OVCAR-4 ovarian),growth (SK-OV-3 ovarian),growth (IGROV1 ovarian),growth (OVCAR-3 ovarian),growth (HS 578T breast),growth (NCI/ADR-RES ovarian),growth (T-47D breast),growth (BT-549 breast),growth (MDA-MB-435 melanoma),growth (SW-620 colon),growth (MCF7 breast),growth (HCT-116 colon),growth (HCC-2998 colon),growth (KM12 colon)
CCC(/C=C\C(C)=O)CC,101%,97.6%,103%,104%,86.5%,110%,115%,122%,102%,105%,101%,103%,100%,99%,105%,97.3%,106%,105%
Nc1c(O)c(S(=O)(=O)O)c(O)c2c1C(=O)c1ccccc1C2=O,13.8%,11.5%,27.8%,42.8%,26.1%,22.9%,19.2%,8.87% (active),59.7%,17.8%,23.5%,40%,21.3%,15.6%,13.8%,7.87% (active),31.8%,5.95% (active)
O=C(NCc1ccco1)Nc1cccc2c(NC(=O)NCc3ccco3)cccc12,69.4% [100 µM],33.9% [100 µM],-73.4% [100 µM] (active),66.4% [100 µM],92.3% [100 µM],111% [100 µM],66.3% [100 µM],97.5% [100 µM],88.2% [100 µM],103% [100 µM],69.2% [100 µM],57.1% [100 µM],40% [100 µM],23.1% [100 µM],60.1% [100 µM],15% [100 µM],74.5% [100 µM],61.1% [100 µM]
CC(=O)OCC1CCC(COC(C)=O)CC1 (stereo not drawn),95.7%,103%,106%,106%,111%,87.9%,105%,102%,106%,99.2%,93%,112%,103%,109%,90.9%,103%,91.5%,99.2%
O=C(NCCc1ccccc1)/C(=C\c1ccc(Cl)cc1Cl)NC(=O)c1ccccc1,87.6%,92%,95.3%,101%,98.7%,97.6%,96.3%,94.1%,96.4%,91.8%,98.1%,104%,96.6%,95.7%,91.9%,99.7%,113%,93.4%
CCOC(=O)c1c(C)[nH]c(C)c1C=O,84.4%,89.7%,94.5%,96.4%,107%,94%,103%,112%,98.9%,107%,82%,95.8%,105%,97.9%,89.1%,101%,92.9%,104%
CCCC(OC(C)=O)c1ccc2c(c1)OCO2 (stereo not drawn),103%,107%,99%,106%,110%,105%,104%,105%,99.6%,104%,100%,110%,106%,109%,95.8%,108%,98%,106%
O=S(=O)(c1ccc(NC(=S)NCc2cccnc2)cc1)N1CCCCC1,49.1%,36.2%,110%,59.8%,95.6%,79.3%,62%,82.3%,70.3%,63.4%,32.9%,73.4%,36.2%,32.7%,54.7%,26.2%,71.6%,51.7%
CCCCCCCCCCCCCCCCCCSC(=N)N,-13.5% (active),61.7%,86.9%,83.2%,76.1%,83.3%,70.5%,89.5%,100%,81%,90%,104%,84.7%,46.3%,51.7%,66.6%,45.2%,64.5%
C1=NCCc2ccccc21,97%,99%,99.1%,105%,98.7%,93%,105%,100%,83.8%,106%,86%,106%,111%,98.5%,90.3%,89.7%,112%,110%
O=C1NC(=O)C(c2ccccc2)O1 (stereo not drawn),93.3%,99.5%,102%,106%,98.2%,96.6%,108%,117%,117%,97.8%,83.8%,99.6%,104%,111%,105%,98.1%,105%,112%
Cc1onc(-c2c(F)cccc2Cl)c1-c1ncc(-c2ccc(Br)cc2)o1,13.7%,22.6%,38.3%,70%,48%,66.1%,36.8%,43.6%,66.6%,31.1%,29.6%,40.7%,40.8%,35.6%,20.9%,17.8%,58.6%,36.4%
C=CCNC(=S)N/C=C(/C(=O)c1ccccc1)c1ccccc1,95.4%,101%,117%,97.7%,110%,110%,106%,112%,103%,104%,99.4%,98.2%,98.6%,98.9%,97.6%,115%,105%,104%
CCOc1ccc(C(=O)O)cc1,99.4%,103%,106%,105%,103%,98.8%,113%,115%,95.3%,105%,100%,96.7%,104%,99.7%,94%,99%,104%,112%
COc1ccc2c(ccc[n+]2C)c1,115%,85.4%,94.8%,99.9%,91.9%,107%,85.3%,82.7%,80.2%,106%,102%,113%,110%,101%,96.1%,99.8%,104%,90.6%
CN(C)c1ccc2nc3ccc(=[N+](C)C)cc-3oc2c1,60.3%,45.6%,8.48% (active),-12.3% (active),-76% (active),61.3%,5.34% (active),-10.6% (active),101%,66.3%,14.4%,63.2%,55.1%,9.01% (active),-30.4% (active),6.48% (active),43.3%,35.1%
